The values below come from PubChem BioAssay AID1851 (National Center for Advancing Translational Sciences (NCATS), 2009).

The whole screen tested about 16,000 compounds, of which about 5,800 (36%) were called active. Another 23% or so got no clear call; they are omitted. The call rests on the fitted dose curve; in most records, active means well fitted curve in the direction sought with a large enough effect; inconclusive means small, poorly fitted or top-dose-only effect, or effect the other way; inactive means no such curve, though single readings can be large or run the other way. The list shows a part of the results.
On the % scale 0 is the no-effect control and ±100 the full control effect.

Cytochrome P450 2C19 (Homo sapiens), sequence (P33261 whole entry, looked up): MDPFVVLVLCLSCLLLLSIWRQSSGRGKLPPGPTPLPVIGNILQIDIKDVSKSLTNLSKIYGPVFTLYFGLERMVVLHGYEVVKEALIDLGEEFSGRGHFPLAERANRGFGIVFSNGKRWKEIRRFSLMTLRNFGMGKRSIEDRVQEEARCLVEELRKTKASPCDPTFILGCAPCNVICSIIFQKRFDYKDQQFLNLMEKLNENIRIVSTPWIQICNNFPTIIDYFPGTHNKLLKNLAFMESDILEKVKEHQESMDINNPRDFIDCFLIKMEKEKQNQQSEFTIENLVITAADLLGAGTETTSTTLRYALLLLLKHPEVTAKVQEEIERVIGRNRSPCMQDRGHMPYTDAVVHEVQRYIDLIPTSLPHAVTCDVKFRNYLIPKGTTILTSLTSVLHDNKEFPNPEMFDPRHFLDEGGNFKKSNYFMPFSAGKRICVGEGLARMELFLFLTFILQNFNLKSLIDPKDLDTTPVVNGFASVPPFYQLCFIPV

The assay addresses Cytochrome P450 2C19 (Homo sapiens) (UniProt P33261). Put plainly: Cytochrome panel assay with activity outcomes. The note with it: recombinant CYP, pro-luciferin dealkylation, luminescence, p450-cyp2c19; series mostly up to 57.1 µM; activity, negative = inhibition: at the top concentration.
As for `Clc1ccccc1NN(Cc1ccncc1)c1ccccc1Cl`, the concentration at half-maximal activity (AC50) was 1.26 µM (active).
Turning to `Cn1c(=O)c2[nH]c(-c3ccccc3)nc2n(C)c1=O`, the “activity, negative = inhibition” value is 29.4% (inactive).
Same read-out and setting: as for `Cc1ccc(-n2c(-c3ccccc3)cc(=O)nc2C)cc1`, the figure is -21.5% (inactive).
Take `CSc1cc(C)nc(NC(C)=O)n1`: the AC50 is 7.94 µM (active).
Turning to `Cc1ccc(S(=O)(=O)Oc2cc(N)c3c(n2)CCC3)cc1`, the half-maximal activity concentration (AC50) is 1 µM (active).
Same read-out and setting: for `COc1ccccc1-c1ccc2ncnc(NCc3cccnc3)c2c1` the value was 0.00794 µM (active); for `COc1ccccc1OCC(=O)N/N=C1/SCC(=O)N1Cc1ccccc1`, 14.1 µM (active).
Consider `CC(C)OC(=O)c1cc2c(OC[C@@H](O)CNC(C)(C)C)cccc2[nH]1`, for which the “activity, negative = inhibition” value was -10.6% (inactive).
In the case of `O=C(O)c1cc(=O)[nH]c(SCc2ccccc2)n1`, the activity, negative = inhibition was -23.4% [at 11.4 µM] (inactive).
Turning to `Cc1ccc(S(=O)(=O)N[C@H]2COC(=O)[C@H](C)COC(=O)[C@H](C)NC(=O)C/C=C\[C@H]2C)cc1`, the activity, negative = inhibition was 16.6% [at 11.4 µM] (inactive).
For `COc1ccc2c(c1)-c1c(sn(-c3ccc(OC)c(OC)c3)c1=S)C(C)(C)N2`, the concentration at half-maximal activity (AC50) is 6.31 µM (active).
Still for that read-out and setting: as for `Cc1cc(C)n(CCCNCC(O)c2ccccc2)n1` (stereo unspecified), the entry is “inactive”.
Turning to `O=c1[nH]c2[nH]c(=S)[nH]c(=S)c2[nH]1`, the AC50 was 0.631 µM (active).
Still for that read-out and setting: for `Cn1c(=O)c(-c2cccc(C#N)c2)nc2cnc(Oc3ccccc3)nc21` the value was “inactive”; for `COc1cccc(-c2cc(C(=O)N/N=C/c3ccc(OC)c(COC(C)=O)c3)c3ccccc3n2)c1`, 2.51 µM (active).
For `COc1ccc(C(NC(=O)c2ccc(-c3ccccc3)cc2)c2ccccc2)cc1` (stereo unspecified), the “activity, negative = inhibition” value is -5% (inactive).
Take `CCC(C)C(NC(=O)OCc1ccccc1)C(=O)OCN1C(=O)c2ccccc2C1=O` (stereo unspecified): the AC50 was 3.16 µM (active).
As to `CCC/C=C(\CCC)C(NC(=O)c1cccs1)c1ccc(C(=O)OC)cc1` (stereo unspecified), the AC50 is 0.794 µM (active).
Turning to `Cc1ccccc1-c1nc(NC2CCNCC2)c2ccccc2n1`, the “activity, negative = inhibition” value was -11.2% (inactive).
For the compound `Cc1ccc(S(=O)(=O)c2nc(S(=O)(=O)c3ccc(C)cc3)c(NCc3ccco3)s2)cc1`, the AC50 was 8.91 µM (active).
The same measure, in the same setting: as for `Cc1nc(N2CCOCC2)nc(N2CCN(c3ccccc3)CC2)c1[N+](=O)[O-]`, the figure is 2.24 µM (active); as for `NOCC(=O)O`, “inactive”.
With `O=S(=O)(c1ccc(F)cc1)n1ccc(-c2cnc(-c3ccccc3)s2)n1`, the AC50 is 8.91 µM (active).
With `CCCNC(=O)OC[C@@H]1O[C@H](c2ccccc2)C=C[C@@H]1Oc1ccc(OC)cc1`, the activity, negative = inhibition is -44.8% [at 11.4 µM] (inactive).
With `O=C1[C@H]2CCn3c(=O)n(-c4ccccc4)c(=O)n3[C@H]2[C@H](O)[C@H]2O[C@@H]12`, the activity, negative = inhibition is -1.55% [at 11.4 µM] (inactive).
As for `C1=C(CN2CCOCC2)COc2c1cccc2OC[C@@H]1CNCCO1`, the “activity, negative = inhibition” value was -40.5% (inactive).
Take `c1ccc2c(CSCc3cccc4ccccc34)cccc2c1`: the AC50 is 0.126 µM (active).
As for `CCNc1ncc2nc(C)c(=O)n(Cc3cccs3)c2n1`, the “activity, negative = inhibition” value was -27.9% (inactive).
On the same count and under the same terms, for `O=C(Oc1ccccc1)N1CCC2(CC1)CN(c1ccccn1)C2` the value was -4.95% (inactive).
Still for that read-out and setting: for `COc1cccc(Cn2c(=O)c(-c3cn(C)c4ccccc34)nc3cnc(N4CCOCC4)nc32)c1` the value was -44.4% (inactive).
`CCCc1c(OCCCOc2ccc(OCC(=O)O)cc2)ccc(CC=O)c1O`: the “activity, negative = inhibition” value is 14% (inactive).
As to `C[C@H]1NC(=O)NC1=O`, the AC50 entry was “inactive”.
Regarding `CCCNC(=O)NS(=O)(=O)c1ccc(Cl)cc1`, the activity, negative = inhibition was -5.17% [at 25.6 µM] (inactive).
For `CSc1nc2ccccc2cc1/C=C(\C#N)c1ccccc1`, the concentration at half-maximal activity (AC50) is 11.2 µM (active).
Take `CCCCc1ccc(-c2csc(/C(C#N)=C/c3ccc(C)o3)n2)cc1`: the AC50 is 5.62 µM (active).
Turning to `CCCCC1=NN2C(=N)CC(=O)N=C2S1`, the “activity, negative = inhibition” value is 21.6% (inactive).
Take `CC(=O)OC[C@H]1O[C@@H](O/N=C\[C@@H](C)[C@H](OCc2ccccc2)C(C)C)[C@H](OC(C)=O)[C@@H](OC(C)=O)[C@H]1OC(C)=O`: the activity, negative = inhibition is 12.9% [at 11.4 µM] (inactive).
As for `CC(=O)N1CCN(S(=O)(=O)c2ccccc2)C1c1ccccc1` (stereo unspecified), the AC50 is 11.2 µM (active).
Regarding `CCNC(=O)COC(=O)c1cc(-c2ccc(OC)cc2)nc2ccccc12`, the concentration at half-maximal activity (AC50) was 11.2 µM (active).
On the same count and under the same terms, for `Cc1ccc(S(=O)(=O)Nc2nc3ccccc3nc2N2CCc3ccccc3C2)cc1` the value was 5.01 µM (active); for `Cc1ccc(OCCCC(=O)NCc2ccco2)cc1`, 10 µM (active).
On to `COc1cccc(Cn2c(=O)c(-c3cccc(C#N)c3)nc3cnc(Nc4ccccc4)nc32)c1`, for which the “activity, negative = inhibition” value is -33.9% (inactive).
For `CC(=O)Oc1ccc2ccccc2c1C(NC(=O)Cc1ccccc1)c1ccc(Cl)cc1` (stereo unspecified), the concentration at half-maximal activity (AC50) is 1.26 µM (active).
For `O=C(c1cnccn1)N1CCC[C@@]2(CCN(C(c3ccccc3)c3ccccc3)C2)C1`, the AC50 entry was “inactive”.
In the case of `CCOc1ccc(CCNC(=O)CCCN2C(=O)c3ccccc3C2=O)cc1OCC`, the AC50 was 28.2 µM (active).
For `Cn1cc(C(=O)c2ccc(Cl)cc2Cl)cc1C(=O)O`, the “activity, negative = inhibition” value was -2.68% (inactive).
